# FBW7 act = human FBW7 E3 ligase activation, primary screen | Q969H0 | AlphaScreen FBW7–phospho-cyclin E peptide binding, activator screen | normalized activity (activation), % at 26.1 µM | 0.13% of 650,000 active; in the data active means normalized activity above about 1.9%;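 further: purified mutant Fbw7 with reduced substrate affinity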
# MITF primary = human MITF inhibition, primary screen. O75030. AlphaScreen MITF homodimerization, bead proximity signal. inhibition, % at 2.6 µM. 0.91% of 650,000 active. AID 1259374; in the data active means inhibition above about 50%
# GPR151 activ = activates the human receptor GPR151. Q8TDV0. PathHunter beta-arrestin GPR151 cells, luminescence. activation, % at 11.2 µM. 1% of 650,000 active. AID 1508602; in the data active means activation above about 4.9%
# Target sequence (Q8TDV0 whole entry, looked up): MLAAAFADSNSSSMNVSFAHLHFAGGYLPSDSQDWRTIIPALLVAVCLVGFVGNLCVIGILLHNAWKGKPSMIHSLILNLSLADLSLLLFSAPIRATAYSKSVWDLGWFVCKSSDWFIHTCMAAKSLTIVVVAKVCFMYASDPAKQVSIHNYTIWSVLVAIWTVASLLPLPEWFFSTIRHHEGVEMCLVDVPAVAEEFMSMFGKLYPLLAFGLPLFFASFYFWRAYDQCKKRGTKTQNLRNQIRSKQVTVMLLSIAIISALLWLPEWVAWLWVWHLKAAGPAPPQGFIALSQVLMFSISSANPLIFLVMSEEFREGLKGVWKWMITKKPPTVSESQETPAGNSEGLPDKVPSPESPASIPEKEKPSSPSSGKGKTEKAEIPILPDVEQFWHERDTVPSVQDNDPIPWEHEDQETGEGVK
# TEAD-YAP inh = TEAD-YAP interaction inhibition | HEK-TIYL cells, TEAD-Gal4/YAP UAS-luciferase luminescence | 1.4% of 640,000 active | AID 1259422 | inhibition, % at 9.12 µM; in the data active means inhibition above about 32%
# Numbers stand for hits; n = inactive. An excerpt weighted towards active compounds, which were near 3.5% of everything screened.
SMILES,FBW7 act,MITF primary,GPR151 activ,TEAD-YAP inh
COc1ccccc1-n1c(SCC(=O)Nc2ccc(C)cc2)nnc1-c1ccncc1,n,n,n,n
COC(=O)c1ccc(NC(=O)CSc2nc3sc(C)c(C)c3c(=O)[nH]2)cc1,n,n,n,n
COc1ccc(C2CC(=O)C3=C(C2)NC(C)=C(C(=O)OCCc2ccccc2)C3c2ccc(OCc3ccccc3)c(OC)c2)cc1 (configuration not stated),n,n,n,n
CCCn1nnnc1SCC(=O)NNC(=O)c1ccco1,n,n,n,n
Cc1cc(C(=O)COc2ccc(-c3ccccc3)cc2)c(C)n1OCc1ccccc1,n,n,n,n
CC(=O)Nc1ccc(C=C2C(=O)c3ccccc3C2=O)cc1,n,n,n,n
O=C(NCC1CCCO1)C(=O)NCC(c1ccco1)N1CCOCC1 (configuration not stated),n,n,n,n
COc1cccc(-c2cnc(NCc3cccc(F)c3)n2C)c1,n,n,n,45
c1ccc(CN2CCC(Nc3nc(Nc4ccc(N5CCOCC5)cc4)c4ncn(-c5ccsc5)c4n3)CC2)cc1,n,n,n,49.1
Cc1ccc(-c2noc(Cn3ccn4nc(-c5ccccc5)cc4c3=O)n2)cc1,n,n,n,n
CCOc1ccc(N(C)S(=O)(=O)c2ccc3[nH]cc(C(=O)N(C)C4CCCCC4)c(=O)c3c2)cc1,n,n,n,n
Cc1nc2ccccc2n1Cc1nnc(-c2ccccc2)o1,n,n,n,40
COc1ccc(-c2ncnn2-c2ccc([N+](=O)[O-])cc2)cc1,n,n,n,n
COc1ccc(C2Nc3ccc(C(=O)c4ccccc4)cc3NC3=C2C(=O)CCC3)cc1OC (configuration not stated),n,n,n,59
Cc1ccccc1N/N=C/c1c(C)nc2scc(C)n12,n,n,n,n
FC(F)(F)c1cccc(CNc2nc(Nc3ccccc3)nc3c2ncn3-c2ccsc2)c1,n,n,n,n
Cc1c2oc3c(C)ccc(C(=O)OC(C)C4NC(=O)C(C(C)C)N(C)C(=O)CN(C)C(=O)C5CCCN5C(=O)C(C(C)C)NC4=O)c3nc-2c(C(=O)OC(C)C2NC(=O)C(C(C)C)N(C)C(=O)CN(C)C(=O)C3CCCN3C(=O)C(C(C)C)NC2=O)c(N)c1=O (configuration not stated),n,n,n,96
CCC(CC)C(=O)N1CCCC(c2nc(-c3ccc(OC)c(OC)c3)no2)C1 (configuration not stated),n,n,n,n
CCCCOc1ccc(-c2cc(C(=O)NN)c3ccccc3n2)cc1,n,n,n,n
N#Cc1ccc(NC(=O)c2cc(-c3ccc(O)cc3)on2)cc1,2.3,n,n,n
CC1=C(C#N)C(=O)NC(=O)/C1=C\c1ccc(-c2ccc(C(=O)O)c(Cl)c2)o1,n,58,n,n
COc1cccc2sc(N3CCOCC3)nc12,2.0,n,n,n
Cc1cc(C)c(S(=O)(=O)Nc2cc(Cl)cc(Cl)c2)c(C)c1,n,n,n,n
CCCNc1nc(SC)nc2c1cnn2CCNC(=O)CC,n,n,n,n
Cc1ccc(-c2cc(C(=O)N3CCN(c4ccccc4)CC3)c3ccccc3n2)s1,n,n,n,48.6
SMILES,FBW7 act,MITF primary,GPR151 activ,TEAD-YAP inh
C/C(=N\Nc1ccccc1C)c1ccc(-n2ccnc2)cc1,n,n,n,n
Cc1cccc(C(=O)Nc2sc3c(c2C(N)=O)CCCC3)c1,n,n,n,51.5
Clc1cccc(-n2ncc3c(N4CCOCC4)ncnc32)c1,n,n,n,71
CCOc1ccc(NC(=O)CSc2nnc(-c3ccc(Cl)cc3)c(-c3ccc(Cl)cc3)n2)cc1,n,n,n,n
O=C(C1CC1)N1CCC(Cn2nc(-c3ccccc3)ccc2=O)CC1,n,n,n,n
O=C(/C=C\Nc1ccc2[nH]ncc2c1)c1ccco1,n,n,n,n
CCN(CC)C(=O)C1CCCN(c2nc(Nc3ccc(Oc4ccccc4)cc3)nc(N(CC)CC)n2)C1 (configuration not stated),n,n,n,n
CCn1c2ccccc2c2cc(CN3CCN(S(=O)(=O)c4ccc(F)cc4)CC3)ccc21,n,n,n,n
CCC1CCC(C(=O)NC(C(=O)NCCc2ccc(S(N)(=O)=O)cc2)C(C)C)CC1 (configuration not stated),n,n,n,40
COc1ccc(NC(=O)c2c(Cl)nc(Cl)c([N+](=O)[O-])c2Cl)cc1,n,n,n,85
CC(=O)C1=C(c2ccc(C3CCCCC3)cc2)N(C(C)=O)n2c(C)nnc2S1,n,n,n,41
COC(=O)c1ccc(COC(=O)c2cc3ccccc3cc2O)cc1,n,n,n,n
Oc1c(C(c2ccc(C(F)(F)F)cc2)N2CCOCC2)ccc2cccnc12 (configuration not stated),n,n,n,82

# From PubChem BioAssay
